Where “and” joins values, the source holds several entries; their conditions need not be identical. Equal entries are not always repeated. About 79,000 compounds went through this panel and 15% of them were active in at least one assay; those are over-represented in the sample as a whole. Rule as the data show it: active = growth inhibition above about 70%; inactive = the rest.
Columns and labels:
[1] = NCI Yeast Anticancer Drug Screen. Data for the rad50 strain (AID 155);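 also: 0% = growth of vehicle-only cultures of the same strain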; details: S. cerevisiae rad50 strain growth inhibition, hits give high values; at 50.0 µM unless noted
Summary of the method: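 Relative growth inhibition (compound vs vehicle) was measured in yeast with a defined repair-gene alteration.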

[2] = NCI Yeast Anticancer Drug Screen. Data for the mec2-1 strain (AID 157); details: S. cerevisiae mec2-1 strain, hits give high values; at 50.0 µM unless noted
Summary of the method: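 mec2-1 yeast strain, carrying an alteration in DNA damage repair or cell cycle control, was exposed to compounds; growth inhibition was measured relative to vehicle-treated controls.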

[3] = NCI Yeast Anticancer Drug Screen. Data for the sgs1 mgt1 strain (AID 161);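 also: 0% = growth of cultures given vehicle only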; details: S. cerevisiae sgs1 mgt1 strain, hits give high values; at 50.0 µM unless noted
Summary of the method: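 Growth of a repair-deficient yeast mutant was monitored after compound treatment and expressed as inhibition relative to vehicle-treated cultures.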

[4] = NCI Yeast Anticancer Drug Screen. Data for the cln2 rad14 strain (AID 165);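 also: 0% = growth equal to vehicle treated cultures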; details: S. cerevisiae cln2 rad14 strain, hits give high values; at 50.0 µM unless noted
Summary of the method: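 Yeast carrying cln2 and rad14 alterations (cell cycle control and DNA damage repair) were exposed to compounds. Growth inhibition was measured against vehicle-treated controls.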

[5] = NCI Yeast Anticancer Drug Screen. Data for the bub3 strain (AID 167); details: S. cerevisiae bub3 mutant strain, hits give high values; at 50.0 µM unless noted
Summary of the method: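 Screening used yeast with an engineered genetic alteration affecting cell cycle control. Compound-exposed cultures were compared with vehicle cultures, and reduced growth was taken as inhibition.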

[6] = NCI Yeast Anticancer Drug Screen. Data for the mlh1 rad18 strain (AID 175); details: S. cerevisiae mlh1 rad18 strain growth inhibition, hits give high values; at 50.0 µM unless noted
Summary of the method: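 Growth inhibition of the yeast strain was measured after compound exposure and expressed relative to vehicle-treated controls. The strain carries defined defects in DNA damage repair.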

Measured: growth inhibition

CSc1nc(N)c(I)c(Cl)n1
inactive: [1] 7.8% | [2] 3.65% | [3] 6.9% | [4] 2.4% | [5] -14.6% | [6] -2.6%

C/C=C\c1noc2c1C(=O)OC(C)C2 (stereo unspecified)
inactive: [1] 49.4% | [2] 23.4% | [3] 40.4% | [4] 14.2% | [5] 22.4% | [6] 17.6%

O=C(c1ccccc1)c1ccc2c(Cl)ccc3c2c1CC3
inactive: [1] -2.8% | [2] -21.3% | [3] -9.75% | [4] 12.8% | [5] 7.6% | [6] -8.45%

Cc1cccc(Nc2nc(C)nc3[nH]cc(-c4ccccc4)c23)c1
inactive: [1] -14.7% | [2] -12.6% | [3] -10.9% | [4] -53.2% | [5] -15.5% | [6] -7.95%

Cc1c2c(c(O)c3sccc13)C(C)(C)OC2=O
inactive: [1] -3.75% | [2] -1.8% | [3] -9.6% | [4] -59% | [5] -26.4% | [6] -3.1%

CN(O)C(=O)CCC(NC(=O)CCC(N)C(=O)O)C(=O)NCC(=O)O (stereo unspecified)
inactive: [1] -25.4% | [2] -9.3% | [3] -11.9% | [4] 0.1% | [5] 1.6% | [6] -51.8%

O=NN(CCCl)C(=O)Oc1ccccc1
inactive: [1] -1.95% | [2] -10.6% | [3] -0.05% | [4] 0.15% | [5] -1.9% | [6] -11.3%

Cc1ccc(C2=Nc3ccccc3NC(=O)C2)cc1
inactive: [1] -2.6% | [2] -20.1% | [3] -12.6% | [4] 22.2% | [5] -7.35% | [6] -17.9%

CC1OCC(O)C(C(O)C(=O)CN(Cc2ccccc2)Cc2ccccc2)O1 (stereo unspecified)
inactive: [1] 10.2% | [2] 15.6% | [3] 8.65% | [4] 8.55% | [5] 5.75% | [6] 9.55%

NC(=O)Nc1nc2ccccc2[nH]1
inactive: [1] -26.2% | [2] -21.6% | [3] -11.7% | [4] -0.3% | [5] -7.7% | [6] 3.4%

O=S(=O)(c1ccc(Cl)cc1)S(=O)(=O)c1ccc(Cl)cc1
inactive: [1] 18.8% | [2] 8.5% | [3] 8.6% | [4] -18.4% | [5] 4.5% | [6] 10.4%

CC(=O)NC(C)c1ccccc1 (stereo unspecified)
inactive: [1] -4.75% | [2] 40.1% | [3] 15.3% | [4] -11.9% | [5] -1.55% | [6] 3.3%

C=C1CC(C2OCOC3COCOC32)OC1=O (stereo unspecified)
inactive: [1] -44.1% | [2] -12.9% | [3] -14.8% | [4] -22.6% | [5] 17.2% | [6] -2.1%

Cc1ccc2[nH]c3c(c2c1)C(=O)CCC3
inactive: [1] -7.6% | [2] -2.95% | [3] -12.3% | [4] -20.7% | [5] -17.9% | [6] -1.55%

C/C(=N\N/C=N/S(=O)(=O)c1ccccc1)c1ccccc1
inactive: [1] -12.2% | [2] 4.55% | [3] -6.35% | [4] 5.6% | [5] 0.55% | [6] -1.55%

Cc1[nH]c2ccccc2c1/C=C/c1c[nH]c2ccccc12
inactive: [1] 22% | [2] 29.9% | [3] 27.1% | [4] 15.8% | [5] 55.5% | [6] 40.4%

CCCCCC[N+](C)(C)C
inactive: [1] 28% | [2] -16.3% | [3] 2.7% | [4] 6.75% | [5] 31.3% | [6] 16.2%

O=C(NCc1ccccc1)C(=O)NCc1ccccc1
inactive: [1] 4.35% | [2] -1.85% | [3] -7.25% | [4] 3.5% | [5] -6.9% | [6] 5%

CC(=O)C(C(C)=O)=C1CCCC(O)O1 (stereo unspecified)
inactive: [1] 20.4% | [2] -0.7% | [3] 4.55% | [4] 5.7% | [5] 2.65% | [6] 13.1%

O=C1C=CC=C/C1=C1/SC(c2ccccc2)=C(O)N1c1ccccc1
inactive: [1] -40.2% | [2] -8.2% | [3] -12.5% | [4] -17.3% | [5] -19.9% | [6] -18.5%

NCC(=O)NC(Cc1c[nH]c2ccccc12)C(=O)O (stereo unspecified)
inactive: [1] 7.85% and -4.8% | [2] -4.65% and 1.4% | [3] 7.45% and -7.4% | [4] -0.8% and 13.8% | [5] 26.8% and -10% | [6] -0.75% and -5.4%

N#CCCC(CC#N)N1CCN(CCO)CC1 (stereo unspecified)
inactive: [1] -35.1% | [2] -43.9% | [3] -18.7% | [4] -21.2% | [5] -0.95% | [6] -39.4%

COC(=O)c1ccccc1NC(=O)Nc1ncccn1
inactive: [1] -5.3% | [2] 2.4% | [3] -7.2% | [4] -10.1% | [5] -11.2% | [6] -11.5%

ClCCCSSCCCCl
inactive: [1] 24.1% | [2] 21.2% | [3] 20.4% | [4] -7.95% | [5] 14.4% | [6] 3.85%

CCN(CC)c1ccc2c(c1)C(=O)c1ccccc1-2
inactive: [1] -6.7% | [2] 27.6% | [3] 14.2% | [4] 15.8% | [5] 38.8% | [6] 30.6%

CCCC(=O)NC(Nc1ccc(S(=O)(=O)Nc2cc(C)on2)cc1)(C(=O)OCC)C(F)(F)F (stereo unspecified)
inactive: [1] 32.8% | [2] -18.9% | [3] 4.75% | [4] 18.1% | [5] -14.4% | [6] -40.8%

Cc1ccnc(NC#N)n1
inactive: [1] 14.8% | [2] 13.6% | [3] 21.6% | [4] 19.1% | [5] 19.4% | [6] 14.8%

Cc1c(NC(=O)CSC(=S)N(C)C)c(=O)n(-c2ccccc2)n1C
inactive: [1] -1.1% | [2] -2.45% | [3] -18.4% | [4] 6.75% | [5] -35.8% | [6] -53.4%

COc1cccc(/C=C/c2ccnnc2)c1
inactive: [1] 4.3% | [2] -2.8% | [3] -7.55% | [4] -7.65% | [5] 16.9% | [6] -3.85%

C=C(C)C1CCC2(C)C1CCC1(C)C2CCC2C3(C)C4OC(OC4=O)C(C)(C)C3CCC21C (stereo unspecified)
inactive: [1] -0.8% | [2] -20% | [3] 11.8% | [4] 0.1% | [5] 17.6% | [6] -53%

CCOC(=O)/C(Cc1ccc2ccccc2n1)=N/O
inactive: [1] -6.35% | [2] -26.2% | [3] 0.9% | [4] -16.8% | [5] 13.7% | [6] 6.25%

OC1(Cc2ccccc2)CCCCCC1
inactive: [1] -2.3% | [2] 1.3% | [3] 2.15% | [4] -64.7% | [5] -0.95% | [6] 1.95%

N#CC(C(=O)C(=O)Nc1nccs1)c1ccccc1 (stereo unspecified)
inactive: [1] 5.85% | [2] -0.85% | [3] 4.75% | [4] 41.9% | [5] 17.2% | [6] 16%

CNC(=O)C1C(=O)NC(=O)C1=C1CCCC1 (stereo unspecified)
inactive: [1] 11.2% | [2] -1.1% | [3] 4.8% | [4] -58.8% | [5] 8.1% | [6] -14.6%

COC(=O)C1(CC(=O)c2c(C)[nH]c3ccccc23)NC(=S)NC(=O)C1C#N (stereo unspecified)
inactive: [1] -6.35% | [2] 14.7% | [3] -21.1% | [4] -5.15% | [5] -11.1% | [6] 26.4%

Nc1nc2ncc(COc3ccc(C(=O)O)cc3)nc2c(=O)[nH]1
inactive: [1] 18.8% | [2] 3.2% | [3] 31.6% | [4] -16.1% | [5] 53.2% | [6] 13.6%

C1COC2SC3=C(SC(=C4SC5=C(SCCS5)S4)S3)SC2O1 (stereo unspecified)
inactive: [1] 3.05% | [2] -2.05% | [3] 19.2% | [4] -5.6% | [5] 8.85% | [6] 6.9%

Oc1ccc(-c2nc(-c3cccnc3)c(-c3ccc(F)cc3)[nH]2)cc1
inactive: [1] 5.2% | [2] -13.7% | [3] 12.8% | [4] 8.55% | [5] 12.5% | [6] 57.8%

C#CCN(N=O)C(=O)NCCCCC(NC(C)=O)C(=O)NCc1ccccc1 (stereo unspecified)
inactive: [1] 3.4% | [2] -16.9% | [3] -16.9% | [4] 5% | [5] -16.2% | [6] -15.1%

CCCCC(NC(=O)C(C)NC(=O)OCc1ccccc1)C(=O)O (stereo unspecified)
inactive: [1] 2% | [2] 6.3% | [3] 3.4% | [4] 4.75% | [5] 12.8% | [6] -9.6%

O=[N+]([O-])c1ncccc1O
inactive: [1] 12.2% | [2] -2.75% | [3] -4.5% | [4] 9.35% | [5] 12% | [6] 15.9%

Source: PubChem BioAssay (NCI)
